Measured values published in PubChem BioAssay AID1159580 (chemical genetic matrix, 2015).
In all, about 5,500 compounds went through this assay and about 2,000 (36%) were called active. About 18% were inconclusive and are not listed. Cut-off read from the data, not from the text of the source: active = normalized growth mostly below about 0.91 (no sharp cut-off); inconclusive = no clear call, values can overlap the other calls; inactive = mostly above about 0.92. Some of the results follow.

Assay: chemical genetic growth profiling, strain panel (AID 1159580);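 note: tested at 20 µM; growth read once vehicle control cultures reached saturation at 30 °C; 1 = growth at the plate median or of vehicle wells; lower values mean less growth of the strain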
Conditions: growth OD
[1] = S. cerevisiae deletion strains, locus YCL061C, strain MRC1, active compounds read low
[2] = S. cerevisiae deletion strains, locus YHR030C, strain SLT2, active compounds read low
[3] = S. cerevisiae deletion strains, locus YJL187C, strain SWE1, active compounds read low

Measured: normalized growth

Clc1ccccc1CN1CCc2sccc2C1
inactive: S. cerevisiae deletion strains, locus YAL021C, strain ccr4, active compounds read low 1.01 | S. cerevisiae deletion strains, locus YAL026C, strain drs2, active compounds read low 1.01 | S. cerevisiae deletion strains, locus YAL030W, strain snc1, active compounds read low 1.01 | S. cerevisiae deletion strains, locus YBL061C, strain skt5, active compounds read low 1 | S. cerevisiae deletion strains, locus YBR009C, strain hhf1, active compounds read low 1.01 | S. cerevisiae deletion strains, locus YBR023C, strain chs3, active compounds read low 1.01 | S. cerevisiae deletion strains, locus YBR171W, strain sec66, active compounds read low 1.02 | S. cerevisiae deletion strains, locus YBR231C, strain swc5, active compounds read low 1.02 | S. cerevisiae deletion strains, locus YBR279W, strain paf1, active compounds read low 1.02 | S. cerevisiae deletion strains, locus YCL011C, strain gbp2, active compounds read low 1.01 | S. cerevisiae deletion strains, locus YCL016C, strain dcc1, active compounds read low 1.01 | [1] 1.01 | S. cerevisiae deletion strains, locus YCL069W, strain vba3, active compounds read low 1.01 | S. cerevisiae deletion strains, locus YCR088W, strain abp1, active compounds read low 1 | S. cerevisiae deletion strains, locus YDL005C, strain med2, active compounds read low 1.03 | S. cerevisiae deletion strains, locus YDL040C, strain nat1, active compounds read low 1.01 | S. cerevisiae deletion strains, locus YDR001C, strain nth1, active compounds read low 1.01 | S. cerevisiae deletion strains, locus YDR069C, strain doa4, active compounds read low 1 | S. cerevisiae deletion strains, locus YDR137W, strain rgp1, active compounds read low 0.879 | S. cerevisiae deletion strains, locus YDR159W, strain sac3, active compounds read low 1.03 | S. cerevisiae deletion strains, locus YDR195W, strain ref2 1.05 | S. cerevisiae deletion strains, locus YDR297W, strain sur2, active compounds read low 1.01 | S. cerevisiae deletion strains, locus YDR334W, strain swr1, active compounds read low 1.01 | S. cerevisiae deletion strains, locus YDR335W, strain msn5, active compounds read low 1.01 | S. cerevisiae deletion strains, locus YDR392W, strain spt3, active compounds read low 0.77 | S. cerevisiae deletion strains, locus YEL003W, strain gim4, active compounds read low 1.01 | S. cerevisiae deletion strains, locus YEL037C, strain rad23, active compounds read low 0.985 | S. cerevisiae deletion strains, locus YEL061C, strain CIN8 (second series), active compounds read low 1 | S. cerevisiae deletion strains, locus YER015W, strain faa2, active compounds read low 1.01 | S. cerevisiae deletion strains, locus YER016W, strain bim1, active compounds read low 1.01 | S. cerevisiae deletion strains, locus YER111C, strain swi4, active compounds read low 1.01 | S. cerevisiae deletion strains, locus YER155C, strain BEM2 (second series), active compounds read low 0.928 | S. cerevisiae deletion strains, locus YFR010W, strain ubp6, active compounds read low 0.995 | S. cerevisiae deletion strains, locus YGL167C, strain pmr1, active compounds read low 1 | S. cerevisiae deletion strains, locus YGL173C, strain kem1, active compounds read low 1.01 | S. cerevisiae deletion strains, locus YGL227W, strain vid30, active compounds read low 1.02 | S. cerevisiae deletion strains, locus YGL240W, strain doc1, active compounds read low 0.947 | S. cerevisiae deletion strains, locus YGL253W, strain hxk2, active compounds read low 1 | S. cerevisiae deletion strains, locus YHR013C, strain ard1, active compounds read low 1.07 | S. cerevisiae deletion strains, locus YHR027C, strain rpn1, active compounds read low 1.01 | [2] 1.04 | S. cerevisiae deletion strains, locus YHR079C, strain IRE1, active compounds read low 1.03 | S. cerevisiae deletion strains, locus YHR142W, strain chs7, active compounds read low 0.961 | S. cerevisiae deletion strains, locus YJL092W, strain hpr5, active compounds read low 1 | S. cerevisiae deletion strains, locus YJL095W, strain BCK1 (second series), active compounds read low 1.01 | S. cerevisiae deletion strains, locus YJL095W, strain BCK1, active compounds read low 0.985 | S. cerevisiae deletion strains, locus YJL115W, strain asf1, active compounds read low 1 | S. cerevisiae deletion strains, locus YJL129C, strain trk1, active compounds read low 0.973 | S. cerevisiae deletion strains, locus YJL154C, strain vps35, active compounds read low 1.01 | S. cerevisiae deletion strains, locus YJL164C, strain tpk1, active compounds read low 0.994 | S. cerevisiae deletion strains, locus YJL166W, strain qcr8, active compounds read low 0.981 | [3] 1.01 | S. cerevisiae deletion strains, locus YJR066W, strain TOR1, active compounds read low 0.969 | S. cerevisiae deletion strains, locus YKL160W, strain elf1, active compounds read low 0.987 | S. cerevisiae deletion strains, locus YKR026C, strain gcn3, active compounds read low 0.994 | S. cerevisiae deletion strains, locus YKR091W, strain srl3, active compounds read low 1.01 | S. cerevisiae deletion strains, locus YLL001W, strain dnm1, active compounds read low 1.02 | S. cerevisiae deletion strains, locus YLL026W, active compounds read low 1.01 | S. cerevisiae deletion strains, locus YLL041C, strain sdh2, active compounds read low 1 | S. cerevisiae deletion strains, locus YLR027C, strain aat2, active compounds read low 1.01 | S. cerevisiae deletion strains, locus YLR113W, strain HOG1, active compounds read low 0.98 | S. cerevisiae deletion strains, locus YLR221C, strain rsa3, active compounds read low 0.983 | S. cerevisiae deletion strains, locus YLR258W, strain gsy2, active compounds read low 1.01 | S. cerevisiae deletion strains, locus YLR262C, strain YPT6 (second series), active compounds read low 0.884 | S. cerevisiae deletion strains, locus YLR320W, strain mms22, active compounds read low 0.927 | S. cerevisiae deletion strains, locus YLR342W, strain FKS1, active compounds read low 1.01 | S. cerevisiae deletion strains, locus YLR357W, strain rsc2, active compounds read low 1.04 | S. cerevisiae deletion strains, locus YLR370C, strain arc18, active compounds read low 1.01 | S. cerevisiae deletion strains, locus YLR384C, strain iki3, active compounds read low 1.01 | S. cerevisiae deletion strains, locus YML120C, strain ndi1, active compounds read low 0.986 | S. cerevisiae deletion strains, locus YMR058W, strain fet3, active compounds read low 1.01 | S. cerevisiae deletion strains, locus YMR125W, strain sto1, active compounds read low 1.04 | S. cerevisiae deletion strains, locus YMR129W, active compounds read low 1.01 | S. cerevisiae deletion strains, locus YMR205C, strain PFK2, active compounds read low 0.998 | S. cerevisiae deletion strains, locus YMR231W, strain pep5, active compounds read low 1.01 | S. cerevisiae deletion strains, locus YNL183C, strain NPR1, active compounds read low 0.949 | S. cerevisiae deletion strains, locus YNL209W, strain ssb2, active compounds read low 1.01 | S. cerevisiae deletion strains, locus YNL248C, strain rpa49, active compounds read low 0.953 | S. cerevisiae deletion strains, locus YNL322C, strain KRE1 (second series), active compounds read low 1.01 | S. cerevisiae deletion strains, locus YNR049C, strain mso1, active compounds read low 1.01 | S. cerevisiae deletion strains, locus YOR001W, strain rrp6, active compounds read low 0.988 | S. cerevisiae deletion strains, locus YOR070C, strain gyp1, active compounds read low 1 | S. cerevisiae deletion strains, locus YOR080W, strain dia2, active compounds read low 1.01 | S. cerevisiae deletion strains, locus YOR083W, strain WHI5, active compounds read low 0.982 | S. cerevisiae deletion strains, locus YOR106W, strain vam3, active compounds read low 0.977 | S. cerevisiae deletion strains, locus YOR231W, strain MKK1, active compounds read low 1.02 | S. cerevisiae deletion strains, locus YOR265W, strain rbl2, active compounds read low 1.01 | S. cerevisiae deletion strains, locus YOR270C, strain vph1, active compounds read low 0.952 | S. cerevisiae deletion strains, locus YOR290C, strain snf2, active compounds read low 1 | S. cerevisiae deletion strains, locus YPL051W, strain arl3, active compounds read low 0.973 | S. cerevisiae deletion strains, locus YPL078C, strain atp4, active compounds read low 0.964 | S. cerevisiae deletion strains, locus YPL106C, strain sse1, active compounds read low 1.01 | S. cerevisiae deletion strains, locus YPL240C, strain hsp82, active compounds read low 1 | S. cerevisiae deletion strains, locus YPL256C, strain CLN2, active compounds read low 1.02
active: S. cerevisiae deletion strains, locus YNL071W, strain lat1, active compounds read low 0.906

Cc1nn(Cc2ccccc2Cl)c(=N)s1
inactive: S. cerevisiae deletion strains, locus YAL013W, strain DEP1, active compounds read low 1.01 | S. cerevisiae deletion strains, locus YBR229C, strain ROT2, active compounds read low 0.999 | [1] 0.992 | S. cerevisiae deletion strains, locus YDL101C, strain DUN1, active compounds read low 0.991 | S. cerevisiae deletion strains, locus YDL134C, strain PPH21, active compounds read low 0.978 | S. cerevisiae deletion strains, locus YDR150W, strain NUM1, active compounds read low 0.971 | S. cerevisiae deletion strains, locus YEL061C, strain CIN8, active compounds read low 1.02 | S. cerevisiae deletion strains, locus YGR078C, strain PAC10, active compounds read low 0.997 | S. cerevisiae deletion strains, locus YGR229C, strain SMI1, active compounds read low 0.985 | [2] 0.959 | S. cerevisiae deletion strains, locus YHR087W, strain rtc3, active compounds read low 0.972 | [3] 0.995 | S. cerevisiae deletion strains, locus YJR043C, strain POL32, active compounds read low 0.991 | S. cerevisiae deletion strains, locus YJR075W, strain HOC1, active compounds read low 0.99 | S. cerevisiae deletion strains, locus YLR039C, strain RIC1, active compounds read low 0.939 | S. cerevisiae deletion strains, locus YLR058C, strain SHM2 (second series), active compounds read low 1.01 | S. cerevisiae deletion strains, locus YLR085C, strain ARP6, active compounds read low 1.03 | S. cerevisiae deletion strains, locus YLR262C, strain YPT6, active compounds read low 0.954 | S. cerevisiae deletion strains, locus YML094W, strain GIM5, active compounds read low 1.04 | S. cerevisiae deletion strains, locus YMR219W, strain ESC1, active compounds read low 0.998 | S. cerevisiae deletion strains, locus YMR263W, strain SAP30, active compounds read low 1 | S. cerevisiae deletion strains, locus YMR307W, strain GAS1, active compounds read low 0.981 | S. cerevisiae deletion strains, locus YNL153C, strain GIM3, active compounds read low 1.02 | S. cerevisiae deletion strains, locus YNL298W, strain CLA4 (second series), active compounds read low 0.932 | S. cerevisiae deletion strains, locus YNL322C, strain KRE1, active compounds read low 0.985 | S. cerevisiae deletion strains, locus YNR030W, strain Alg12, active compounds read low 0.988 | S. cerevisiae deletion strains, locus YOL006C, strain TOP1, active compounds read low 0.939 | S. cerevisiae deletion strains, locus YPL055C, strain LGE1, active compounds read low 1.06 | S. cerevisiae deletion strains, locus YPL241C, strain CIN2, active compounds read low 0.993 | S. cerevisiae deletion strains, locus YPR135W, strain CTF4, active compounds read low 0.972 | S. cerevisiae strains, strain wild type, active compounds read low 0.96
